# Compound activity from PubChem BioAssay.
# The entries come from a sample that favours hits as a whole.
# EZH2 inh: EZH2/PRC2 methyltransferase inhibitors, primary screen, biochemical, DELFIA time-resolved fluorescence, single point; Histone-lysine N-methyltransferase EZH2 (Homo sapiens), Q15910; PRC2 H3K27 methylation, DELFIA TRF, 1 h; inhibition, % at 12.5 µM; hit rate 0.35% among 57,000; AID 651548, 2012;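 active = mean inhibition of replicates at least 50% and every single replicate also reaching 50%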;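 note: dimethyl H3K27 on biotinylated H3 21-44 peptide detected by antibody; plate controls were median neutral control wells for no effect and median positive control wells for full effect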
# Target sequence (Q15910 whole entry, looked up): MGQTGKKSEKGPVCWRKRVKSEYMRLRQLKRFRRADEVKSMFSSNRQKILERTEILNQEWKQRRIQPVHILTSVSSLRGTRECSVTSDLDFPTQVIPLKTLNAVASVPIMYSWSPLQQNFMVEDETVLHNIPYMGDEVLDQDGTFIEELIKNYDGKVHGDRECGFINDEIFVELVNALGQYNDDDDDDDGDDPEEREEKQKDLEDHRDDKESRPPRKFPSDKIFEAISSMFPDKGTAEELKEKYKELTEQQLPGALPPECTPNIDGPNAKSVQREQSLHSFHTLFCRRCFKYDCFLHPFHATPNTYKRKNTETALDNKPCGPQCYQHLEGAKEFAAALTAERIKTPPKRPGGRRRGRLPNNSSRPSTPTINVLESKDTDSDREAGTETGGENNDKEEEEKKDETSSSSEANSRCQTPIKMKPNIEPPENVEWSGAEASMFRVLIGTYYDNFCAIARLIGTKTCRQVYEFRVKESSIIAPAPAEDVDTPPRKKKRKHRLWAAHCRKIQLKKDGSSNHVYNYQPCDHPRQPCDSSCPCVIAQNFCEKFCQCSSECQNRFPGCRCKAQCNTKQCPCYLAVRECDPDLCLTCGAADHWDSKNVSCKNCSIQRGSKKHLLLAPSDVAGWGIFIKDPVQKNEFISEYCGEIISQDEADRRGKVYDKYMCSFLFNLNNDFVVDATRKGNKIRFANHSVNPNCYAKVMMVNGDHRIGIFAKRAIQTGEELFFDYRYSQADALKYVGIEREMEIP
# Numbers without * were called inactive.
SMILES,EZH2 inh
O=C(C[C@@H]1CC[C@@H](NC(=O)Nc2ccccc2F)[C@H](CO)O1)NCc1ccccc1,8
c1cnc(SCCCCOc2ccc3c(c2)CCC3)nc1,54*
CC1OC(OCC2OC(Oc3cc(O)c4c(=O)c(-c5ccc(O)cc5)coc4c3)C(O)C(O)C2O)C(O)C(O)C1OC1OC(CO)C(O)C(O)C1O (stereo not given),64*
COc1ccc(CN(C)C[C@@H]2Oc3ccc(NC(=O)C4CCCCC4)cc3C(=O)N([C@H](C)CO)C[C@@H]2C)cc1,1
COC(=O)C[C@H]1C[C@@H]2c3cc(NC(=O)Nc4ccc(C(F)(F)F)cc4)ccc3O[C@@H]2[C@H](CO)O1,-26
CO[C@@H]1CN(C)C(=O)c2cc(NC(=O)C3CC3)ccc2OC[C@@H](C)N(Cc2nccs2)C[C@H]1C,-7
CC(C)NC(=O)Nc1ccc2c(c1)C(=O)N([C@H](C)CO)C[C@H](C)[C@H](CN(C)C(=O)Nc1ccc(F)cc1)O2,-4
O=C(CSc1nc2ccccc2c(=O)[nH]1)Nc1ccc(F)c(Cl)c1,31
Cc1cc(Oc2ccccc2)nc(SCCOc2ccccc2)n1,52*
CN(C)C(=O)C[C@H]1C[C@@H]2c3cc(NS(=O)(=O)c4ccccc4)ccc3O[C@@H]2[C@@H](CO)O1,14
Fc1ccccc1CSc1nnc(-c2cnccn2)n1Cc1ccco1,2
CCCN1C[C@@H](C)[C@H](OC)CN(C)C(=O)c2cc(NC(=O)C3CC3)ccc2OC[C@H]1C,-14
COc1ccc(OC)c(NC(=O)CNC(=O)c2ccccc2F)c1,-1
COC(=O)C1=CO[C@@H](O[C@@H]2O[C@H](CO)[C@@H](O)[C@H](O)[C@H]2O)[C@@H]2[C@@H]3CN4CCc5c([nH]c6ccccc56)[C@]4(C[C@H]12)O3,52*
COCC#Cc1cnc2c(c1)C(=O)N([C@@H](C)CO)C[C@H](C)[C@@H](CN(C)C(=O)Nc1cc(F)ccc1F)O2,10
CO[C@@H]1CN(C)C(=O)c2ccc(NC(=O)Nc3ccccc3F)cc2OC[C@@H](C)NC[C@@H]1C,2
OCCCNc1nc(-c2ccccc2Cl)c2cc(Br)ccc2n1,-2
O=C(CCNc1ccc(Cl)c(C(F)(F)F)c1)c1ccccc1,56*
C[C@H]1CN([C@@H](C)CO)S(=O)(=O)c2ccc(Br)cc2O[C@H]1CN(C)Cc1ccc(F)cc1,24
CC1OC(Oc2ccc(-c3cc(=O)c4c(O)cc(OC5OC(CO)C(O)C(O)C5O)cc4o3)cc2)C(O)C(O)C1O (stereo not given),9
COc1ccc(NC(=O)Nc2ccc3c(c2)[C@@H]2C[C@H](CC(=O)N(C)C)O[C@H](CO)[C@@H]2O3)cc1,5
CN(C)CC(=O)Nc1ccc2c(c1)[C@H]1C[C@H](CC(=O)NCc3ccccc3)O[C@H](CO)[C@H]1O2,-12
CC(C)CC#Cc1ccc2c(c1)O[C@@H](CN(C)Cc1ccc(F)cc1)[C@H](C)CN([C@H](C)CO)S2(=O)=O,6
COc1ccc(CN(C)C[C@@H]2Oc3ccc(NC(=O)Cn4cnnn4)cc3C(=O)N([C@@H](C)CO)C[C@H]2C)cc1,-5
C[C@@H]1CN([C@@H](C)CO)C(=O)c2cc(C3=CCCC3)cnc2O[C@H]1CN(C)Cc1ccccc1,-6
SMILES,EZH2 inh
O=C(CSc1nc(-c2ccccc2)cc(=O)[nH]1)Nc1cccc(Cl)c1Cl,47
O=C(N/N=C/c1ccc(-c2cccc(Cl)c2)o1)c1ccccn1,6
CC(C)=CCc1cc(/C=C2\OC(=O)C(c3cc4c(cc3O)OC(C)(C)CC4)C2=O)ccc1O (stereo not given),78*
O=C(CSc1nc2ccccc2s1)Nc1ccc(Cl)cc1,41
O=C(CCCCCC(=O)N/N=C/c1ccc(O)cc1O)NO,5
COC(=O)C(CC#Cc1ccc2c(c1)[C@]1(C(=O)N2)[C@H](C(=O)O)[C@H]2C(=O)O[C@H](c3ccccc3)[C@H](c3ccccc3)N2[C@@H]1c1ccc(OCCO)cc1)C(=O)OC,40
O=C(Nc1cccc(C(F)(F)F)c1)/C(=C\c1cccs1)c1ccsc1,26
COC(=O)[C@H](Cc1ccc(N=[N+]=[N-])cc1)N1CC(/C=C/[C@@H](O)Cc2ccccc2)=C[C@@H](C2CC2)O1,0
COc1ccc(-c2cnc3c(c2)C(=O)N([C@@H](C)CO)C[C@H](C)[C@H](CN(C)C(=O)C2CCCCC2)O3)cc1,1
CC(C)=CCN[C@H](CO)c1ccccc1,2
CNC[C@@H]1OCCCC[C@@H](C)Oc2ccc(NC(=O)Nc3cccc4ccccc34)cc2C(=O)N([C@H](C)CO)C[C@@H]1C,-5
OC[C@H]1O[C@@H](OC(CCCCc2ccc(O)cc2)CCc2ccc(O)cc2)[C@H](O)[C@@H](O)[C@@H]1O (stereo not given in full),73*
COc1ccc(C#Cc2ccc3c(c2)[C@]2(C(=O)N3)[C@H](c3ccccc3OCCO)N3[C@H](c4ccccc4)[C@H](c4ccccc4)OC(=O)[C@H]3[C@@H]2C(=O)O)cc1,59*
CCOC(=O)c1c(NC(=O)CSc2ncn[nH]2)sc2c1CCCCC2,6
O=C1O[C@H](c2ccccc2)[C@H](c2ccccc2)N2[C@H]1[C@@H](C(=O)O)[C@]1(C(=O)Nc3ccc(C#CCCO)cc31)[C@H]2c1ccccc1OCCO,23
O=c1c(O)c(-c2ccccc2)oc2cc(O)cc(O)c12,-1
COc1ccc(C#Cc2ccc3c(c2)[C@]2(C(=O)N3)[C@H](C(=O)O)[C@H]3C(=O)O[C@H](c4ccccc4)[C@H](c4ccccc4)N3[C@@H]2c2ccccc2OCCO)cc1,75*
